# ST2 inh = inhibitors of human ST2 (IL1RL1) binding to IL-33, primary screen, biochemical, AlphaLISA; Interleukin-1 receptor-like 1 (Homo sapiens), Q01638; AlphaLISA ST2-Fc/biotin-IL-33 interaction, 1 h; inhibition, % for hits at 17 µM; 78,000 tested, 2.3% active; AID 1259354, 2018; in the data active means inhibition above about 30%
# Target sequence (Q01638 whole entry, looked up): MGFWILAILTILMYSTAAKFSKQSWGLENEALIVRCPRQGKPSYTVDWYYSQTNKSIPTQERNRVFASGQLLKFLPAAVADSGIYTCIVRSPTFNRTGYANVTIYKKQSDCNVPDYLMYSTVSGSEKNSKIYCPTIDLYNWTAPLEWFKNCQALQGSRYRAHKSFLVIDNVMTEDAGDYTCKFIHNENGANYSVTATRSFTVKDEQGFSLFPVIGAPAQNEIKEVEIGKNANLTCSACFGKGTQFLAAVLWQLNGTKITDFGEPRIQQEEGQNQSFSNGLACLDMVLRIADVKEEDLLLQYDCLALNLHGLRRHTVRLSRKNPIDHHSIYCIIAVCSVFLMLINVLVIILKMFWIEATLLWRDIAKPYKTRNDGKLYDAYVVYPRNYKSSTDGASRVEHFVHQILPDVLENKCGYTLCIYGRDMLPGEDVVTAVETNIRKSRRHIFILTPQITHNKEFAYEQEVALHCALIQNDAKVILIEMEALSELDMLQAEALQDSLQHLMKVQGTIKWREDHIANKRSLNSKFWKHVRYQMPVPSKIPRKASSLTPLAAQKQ
# An asterisk follows results filed as active; i = inactive. Shown is part of a subset that was picked to be rich in hits.
SMILES,ST2 inh
c1ccc(NCCn2cnc(-c3ccccc3)c2-c2ncc[nH]2)cc1,i
C=CCOc1ccc(/C=C2/SC(N3CCOCC3)=NC2=O)cc1,i
CCC(=O)N1CCN(C(=O)c2ccccc2)CC1,i
CCOc1ccc(C(=O)Nc2ccc(C)c(OCc3cc(=O)n4cccc(C)c4n3)c2)cc1,i
CN(C(=O)CCc1nnc(C2(c3ccc(Cl)cc3)CCC2)o1)C1CCOC1 (stereo not drawn),i
CNc1nc(N2CCOC(C(F)(F)F)C2)ncc1F (stereo not drawn),i
CCSCCOC(=O)C1=C(C)Nc2ccccc2S1,43.0%*
COc1ccc(C(=O)Nc2sc3c(c2C(=O)NC2CCS(=O)(=O)C2)CCCC3)cc1OC (stereo not drawn),i
CC1=CC(=O)C=C(C)C1=NOC(=O)/C=C\c1ccccc1,35.0%*
CCn1c2ccccc2c2cc(NC(=O)CSc3cc(=O)n(C)c4ccccc34)ccc21,i
NC(=O)CO[C@@H]1CO[C@H]2[C@@H]1OC[C@@H]2NC(=S)Nc1ccc(F)cc1,i
Cc1ccc(NC(=O)c2ccccc2[N+](=O)[O-])cc1,i
CN1C[C@@H](NC(=O)CC(C)(C)C)C[C@H]1c1nc(-c2cnccn2)no1,34.0%*
Clc1ccc(-c2cn3ccccc3n2)cc1,i
CC(C)C(Cn1ccnc1)NC(=O)c1ccccc1N1CCOCC1 (stereo not drawn),i
CCCCSc1nnc2c(n1)OC(/C=C/c1ccco1)Nc1ccccc1-2 (stereo not drawn),i
Cc1cc2c(cc1C)NC(CC(=O)Nc1cccc(C(=O)O)c1)C(=O)N2 (stereo not drawn),i
CC1=NN(c2ccccc2)C(=O)/C1=C\c1ccc(N2CCOCC2)cc1,40.0%*
Clc1ccccc1Nc1cccc2nccnc12,39.0%*
CCN1CCCC1CNC(=O)CSc1cc(=O)n(C)c2cc(Cl)ccc12 (stereo not drawn),i
Cn1c(=O)n(C)c2cc(N=Cc3cccc([N+](=O)[O-])c3)ccc21,i
O=C(CN1C(=O)/C(=C\c2ccc(C(F)(F)F)cc2)Sc2ccccc21)N1CCCC1,30.0%*
CC(NCCC1=CCCCC1)C(=O)NC1CCCC1 (stereo not drawn),i
CC(C)(C1NCCc2[nH]cnc21)N1CCOCC1 (stereo not drawn),i
CCOc1ccc(/C=C/c2nc(=O)c3ccccc3o2)cc1,i
SMILES,ST2 inh
CCOc1ccccc1N1CCN(Cc2cc3c(cc2[N+](=O)[O-])OCO3)CC1,30.0%*
CC(=O)N1c2ccc(N=Cc3cc(Br)cc(Br)c3O)cc2CC1C (stereo not drawn),i
NC(=NS(=O)(=O)c1cccs1)c1ccccc1,i
Cc1cc(OCC(O)CNC(C)(C)C)ccc1C(C)C (stereo not drawn),i
Oc1oc(-c2ccc(Cl)cc2)nc1C=Nc1cccc(F)c1,31.0%*
Cc1cc([N+](=O)[O-])ccc1S(=O)(=O)n1nnc2ccccc21,i
COc1ccc(C(c2nnnn2C(c2ccccc2)c2ccccc2)N2CCOCC2)cc1 (stereo not drawn),i
CCCCN(CC)C(=O)c1c(-c2c(Cl)cccc2Cl)noc1C,i
Cc1noc(C)c1C(=O)N1CCOC(Cc2cccc3ccccc23)C1 (stereo not drawn),i
CC(Nc1cc(N2CCN(S(=O)(=O)N(C)C)CC2)ccc1[N+](=O)[O-])c1ccccc1 (stereo not drawn),30.0%*
O=C(COc1ccc([N+](=O)[O-])cc1)NCc1ccccc1,i
Cc1cc(C)c(S(N)(=O)=O)c(C)c1,i
O=C(c1sc2ccccc2c1Cl)N1CCN(c2ncccn2)CC1,i
Cc1ccc(N2C(=O)C3CCCCC3C2=O)cc1C (stereo not drawn),i
N=c1c2c(-c3ccccc3)c(-c3ccccc3)oc2ncn1CCCO,i
Oc1oc(-c2ccc(Cl)cc2)nc1C=Nc1ccccc1Br,31.0%*
CC1=C(C(N)=O)C(c2ccc(O)cc2)n2nc(SCc3ccccc3)nc2N1 (stereo not drawn),i
CC(C)N1CCC(CN2CCN3CCN(C)CC3C2)CC1 (stereo not drawn),i
N#CC1=C(N)Oc2c([nH]c(=O)[nH]c2=O)C1c1cccc([N+](=O)[O-])c1 (stereo not drawn),i
COc1cc(C)c(CN2CCN(c3ccc([N+](=O)[O-])cc3)CC2)cc1C,32.0%*
COc1ccc(CCN2C(=O)CC(Cc3ccc(Br)cc3)C2=O)cc1OC (stereo not drawn),i
O=[N+]([O-])c1ccc(O)c(C2=NNC(c3ccncc3)C2)c1 (stereo not drawn),i
COc1ccc(S(=O)(=O)N=C2C=C(Nc3ccccc3)C(=O)c3ccccc32)cc1,85.0%*
COCCOc1ccc(C(=O)N[C@@H]2CN(C(=O)NCc3ccccc3)CCC[C@H]2O)cc1,i
Cc1c(N=Cc2ccccc2)cc([N+](=O)[O-])cc1[N+](=O)[O-],i
SMILES,ST2 inh
COc1cc(C2Nc3ccccc3NC3=C2C(=O)CC(c2ccccc2)C3)ccc1OC(C)=O (stereo not drawn),i
CS(=O)(=O)NC1CCN(Cc2ccc(-c3ccn[nH]3)o2)CC1,i
COc1ccc(C2CC(=O)C3=C(C2)Nc2ccccc2NC3c2ccc(C)s2)cc1 (stereo not drawn),30.0%*
O=C(C1CC1)N1CCc2cc(S(=O)(=O)Nc3ccc(Cl)cc3)ccc21,i
CCOc1ccc(NC(=O)c2ccccc2Br)c([N+](=O)[O-])c1,36.0%*
Cc1ccc(NC(=O)CCN2C(=O)S/C(=C\c3ccccc3)C2=O)cc1,i
COc1cc(Br)cc(/C=C2\Sc3ccccc3C2=O)c1O,60.0%*
N#C/C(=C\c1ccc(O)cc1O)c1nc2ccccc2[nH]1,i
COc1cc(NC(=O)C2CCCN2S(=O)(=O)c2ccc3c(c2)CCCC(=O)N3)cc(OC)c1 (stereo not drawn),i
Cc1nn(C(=O)c2ccco2)c(C)c1Sc1ccccc1,i
COc1ccc(N2C(=O)C3CCCN3C2c2cc(OC)ccc2OC)cc1 (stereo not drawn),i
Cc1ccc(C2=NN(C(=O)c3ccccc3Br)C(O)(C(F)(F)F)C2)cc1 (stereo not drawn),i
CC(C)c1ccc(S(=O)(=O)N2CCN(c3cc(-c4ccc(F)cc4)ncn3)CC2)cc1,i
COc1ccc(-c2ncc(CN3CCCC(Nc4ccc(F)cc4)C3)cn2)cc1 (stereo not drawn),i
Cc1nn(C(=O)c2cccs2)c(C)c1Sc1ccc(Cl)cc1,i
CC(C)N1CCC(NCc2cccnc2N(C)Cc2ccccc2)CC1,i
O=C(NCc1ccc2c(c1)OCO2)c1cc(-c2cccs2)nc2ccccc12,i
O=C(c1cccs1)N1CCN=C1SCc1ccccc1,i
CN(Cc1cnccn1)C(=O)CC1C(=O)NCCN1Cc1ccc(F)cc1Cl (stereo not drawn),i
Fc1ccc(Nc2cccc3nccnc23)cc1,49.0%*
O=C(O)CCC(C(=O)O)N1C(=O)c2ccccc2C1=O (stereo not drawn),i
O=C(c1ccccc1)c1cnc2ccccc2c1C(=O)O,i
